The panel holds about 83,000 compounds, 20% with a hit somewhere; the sample as a whole holds those more often.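 Step 1: grow cells in 96-well plates. Step 2: add test compound at a single concentration. Step 3: incubate 48 h. Step 4: record percent growth.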 Activity calls are given as the source filed them. Rule for the calls: active = growth percent below 10; inactive = the rest.
Columns and labels:
Experiment in all cases: NCI-60 one-dose screen, 48 h (100 = growth as untreated, 0 = no growth, -100 = all killed)
Conditions in all cases: 10 µM
[1] = system: NCI-H23 lung
[2] = system: NCI-H226 lung
[3] = system: HOP-62 NSCLC
[4] = system: NCI-H460 lung
[5] = system: HOP-92 NSCLC
[6] = system: NCI-H522 lung
[7] = system: A549/ATCC NSCLC
[8] = system: 786-0 renal
[9] = system: COLO 205 colon
[10] = system: DU-145 prostate
[11] = system: K-562 leukemia
[12] = system: MALME-3M melanoma
[13] = system: MDA-MB-231 breast
[14] = system: RXF 393 renal
[15] = system: SF-268 CNS
[16] = system: SF-295 CNS
[17] = system: SF-539 CNS
[18] = system: UACC-257 melanoma
[19] = system: M14 melanoma

Measured: growth

COc1cc(/C=C/c2cc(/C=C/c3ccc(O)c(OC)c3)[nH]c(=O)n2)ccc1O
inactive: [1] 62.8% | [2] 76.2% | [3] 70.8% | [4] 69.7% | [5] 33.7% | [6] 54.6% | [7] 71.7% | [8] 82.6% | [9] 51.8% | [10] 80.4% | [11] 42% | [12] 53.6% | [13] 54.2% | [14] 23.7% | [15] 48.2% | [16] 92.8% | [17] 69% | [18] 62.5% | [19] 75.5%

CC1CCCC(C(=O)O)C1C(=O)O (stereo not drawn)
inactive: [1] 98.1% | [2] 96.7% | [3] 87.7% | [4] 104% | [5] 86.1% | [6] 80.8% | [7] 78.3% | [8] 94% | [9] 102% | [10] 114% | [11] 87.6% | [12] 87.8% | [13] 92.8% | [14] 94.5% | [15] 105% | [16] 94.8% | [17] 97.8% | [18] 80.8% | [19] 94.7%

COc1ccc(-c2cc(-c3ccc(OC)c(OC)c3)nc(SCCCC(=O)NO)n2)cc1
active: [1] -26.8% | [2] -15.3% | [3] -13.3% | [4] -4.97% | [5] -28.6% | [6] 2.7% | [7] -0.0794% | [8] -20.8% | [9] -12.4% | [10] -2.45% | [11] 7.32% | [12] -6.87% | [13] -10% | [14] -46.6% | [15] 2.03% | [16] -36.8% | [17] 1.28% | [18] 9.39% | [19] -41.5%

Cc1n[nH]c(C)c1N=Nc1cccc2c1C(=O)c1ccccc1C2=O
inactive: [1] 84.7% | [2] 87.4% | [3] 96.9% | [4] 96.5% | [5] 92.6% | [6] 86.7% | [7] 105% | [8] 101% | [9] 104% | [10] 101% | [11] 85.6% | [12] 124% | [13] 82.4% | [14] 87.6% | [15] 96.5% | [16] 99.4% | [17] 90.3% | [18] 111% | [19] 106%

Cc1ccc(Cl)cc1NC(=O)CCl
inactive: [1] 74.2% | [2] 99.4% | [3] 108% | [4] 98.4% | [5] 92.1% | [6] 55.6% | [7] 89.9% | [8] 81.2% | [9] 110% | [10] 99.8% | [11] 39% | [12] 82.1% | [13] 98.5% | [14] 91.8% | [15] 79.3% | [16] 104% | [17] 102% | [18] 85.8% | [19] 62.7%

S=C(SSC(=S)N(c1ccccc1)c1ccccc1)N(c1ccccc1)c1ccccc1
inactive: [1] 100% | [2] 99.2% | [3] 97.6% | [4] 106% | [5] 86.2% | [6] 81.1% | [7] 82% | [8] 105% | [9] 132% | [10] 109% | [11] 104% | [12] 99% | [13] 114% | [14] 111% | [15] 97.8% | [16] 102% | [17] 109% | [18] 81.7% | [19] 101%

C/C=C/CSC(C)(C)C(=O)NC
inactive: [1] 102% | [2] 100% | [3] 89.7% | [4] 104% | [5] 104% | [6] 86% | [7] 88.7% | [8] 108% | [9] 119% | [10] 103% | [11] 110% | [12] 111% | [13] 120% | [14] 110% | [15] 103% | [16] 106% | [17] 100% | [18] 92.2% | [19] 104%

NS(=O)(=O)Oc1ccc2c(ccn2C(=O)C23CC4CC(CC(C4)C2)C3)c1
inactive: [1] 97% | [2] 93.4% | [3] 111% | [4] 104% | [5] 122% | [6] 94.9% | [7] 101% | [8] 110% | [9] 114% | [10] 116% | [11] 101% | [12] 115% | [13] 102% | [14] 115% | [15] 111% | [16] 97.8% | [17] 103% | [18] 102% | [19] 112%

NC(CSC(c1ccccc1)(c1ccccc1)c1cccc2ccccc12)C(=O)O (stereo not drawn)
inactive: [1] 94.2% | [2] 96.6% | [3] 104% | [4] 98.8% | [5] 81.6% | [6] 104% | [7] 92.7% | [8] 98.2% | [9] 108% | [10] 106% | [11] 103% | [12] 112% | [13] 96.1% | [14] 94.2% | [15] 85% | [16] 91.1% | [17] 94.5% | [18] 103% | [19] 108%

Cc1cc(Br)nnc1Br
inactive: [1] 106% | [2] 87.2% | [3] 91.8% | [4] 117% | [5] 128% | [6] 110% | [7] 109% | [8] 104% | [9] 100% | [10] 121% | [11] 99.5% | [13] 92.7% | [14] 120% | [15] 107% | [16] 111% | [17] 87.9% | [18] 133% | [19] 96.8%

CNC(=O)c1cc(Oc2ccc3c(c2)sc2nc(-c4ccc(NC(=O)Nc5ccc(Cl)c(C(F)(F)F)c5)cc4)cn23)ccn1
inactive: [1] 84.7% | [2] 101% | [3] 79.1% | [4] 92.5% | [5] 88.6% | [6] 59% | [7] 79.8% | [8] 72.6% | [9] 89.6% | [10] 75.5% | [11] 74.7% | [12] 83.7% | [13] 77.4% | [14] 84.6% | [15] 84.8% | [16] 76.3% | [17] 56.2% | [19] 85.5%

NS(=O)(=O)c1ccc(N2N=C(c3ccccc3)CCC2=O)cc1
inactive: [1] 95.4% | [2] 120% | [3] 95.8% | [4] 102% | [5] 97.7% | [6] 85.7% | [7] 93.6% | [8] 82.7% | [9] 156% | [10] 182% | [11] 85.1% | [13] 112% | [14] 110% | [15] 176% | [16] 99% | [17] 102% | [18] 96.5% | [19] 100%

COc1cc(-c2nn(-c3cccc(NC(=O)NCCNS(=O)(=O)c4ccc(Cl)cc4)c3)cc2-c2ccncc2)ccc1Cl
active: [4] 1.86% | [5] -3.88% | [6] 7.66% | [8] 6.74% | [9] -64.2% | [11] 2.85% | [13] -2.68% | [14] -13.6% | [16] -44.8% | [17] -38.5% | [19] -24.7%
inactive: [1] 12.4% | [2] 27.3% | [3] 32.9% | [7] 13.3% | [10] 11.5% | [12] 10.9% | [15] 13.1% | [18] 33%

O=C(O)c1ccc(-n2cc(CNc3ccc(Cl)cc3)c(-c3ccccc3)n2)cc1
inactive: [1] 98.4% | [2] 99.1% | [3] 111% | [4] 88.6% | [5] 99.9% | [6] 75.8% | [7] 84.6% | [8] 94.7% | [9] 97.8% | [10] 95.7% | [11] 77.5% | [12] 79.9% | [13] 88.6% | [14] 98.6% | [15] 100% | [16] 80.5% | [17] 82.6% | [19] 94.3%

C=CCNCCN1C(=O)c2ccc3c4c(ccc(c24)C1=O)C(=O)N(CCNCC=C)C3=O
active: [1] -36.4% | [2] -51.6% | [3] -28.7% | [4] -39.3% | [5] -34.5% | [6] -79.7% | [7] -71.4% | [8] -2.95% | [9] -90.5% | [10] -87.7% | [11] 1.43% | [13] 5.12% | [14] -74.3% | [15] -17.5% | [16] -73.1% | [17] -90.6% | [18] -90.3% | [19] -84.3%

CNC(=O)c1cc(Oc2ccc3c(c2)sc2nc(-c4ccc(N)cc4)cn23)ccn1
inactive: [1] 35% | [2] 61.8% | [3] 46.8% | [4] 10.1% | [5] 58.4% | [7] 24.5% | [8] 19.4% | [11] 12% | [12] 66.8% | [13] 22.2% | [14] 43.8% | [15] 41.9% | [16] 18% | [19] 15.5%
active: [6] -22.6% | [9] -11.1% | [10] 7.79% | [17] 6.43%
